PLAP activator: activators of human placental alkaline phosphatase; AID 696; purified PLAP enzyme, luminescent substrate read-out; stronger effect = higher value; hit rate 1.2% among 96,000; activation fold at 20 µM; in the data active = activation fold above about 2
Target sequence (P05187 whole entry, looked up): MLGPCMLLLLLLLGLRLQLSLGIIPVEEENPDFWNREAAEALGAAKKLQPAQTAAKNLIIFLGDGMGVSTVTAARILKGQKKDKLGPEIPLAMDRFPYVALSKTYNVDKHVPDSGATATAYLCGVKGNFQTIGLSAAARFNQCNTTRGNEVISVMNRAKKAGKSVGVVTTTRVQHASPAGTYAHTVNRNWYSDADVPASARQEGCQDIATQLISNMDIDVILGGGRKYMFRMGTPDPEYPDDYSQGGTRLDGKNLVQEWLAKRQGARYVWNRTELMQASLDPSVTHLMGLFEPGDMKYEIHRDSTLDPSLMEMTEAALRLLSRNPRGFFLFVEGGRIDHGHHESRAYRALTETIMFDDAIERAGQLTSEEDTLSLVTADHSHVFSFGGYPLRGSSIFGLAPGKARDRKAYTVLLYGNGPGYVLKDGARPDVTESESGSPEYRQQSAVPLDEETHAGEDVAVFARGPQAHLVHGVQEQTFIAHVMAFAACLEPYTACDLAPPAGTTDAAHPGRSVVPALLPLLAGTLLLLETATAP
CYP2C19 inhib: inhibitors of human CYP2C19 | CYP2C19 Supersomes, luciferin-H EGE luminescence, 30 min | inhibition, % at 5 µM | hit rate 21% among 96,000;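 active = CYP2C19 inhibition above a set limit at 5 µM in the primary screen, cut at about 50% in these data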
CYP2C9 act: increases human cytochrome P450 2C9 activity; P11712; recombinant CYP2C9, luciferin-H conversion, luminescence; stronger effect = higher value; factor 1 = untreated enzyme, 0 = blocked; activation factor at 5 µM; hit rate 1.4% among 96,000;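 active = activation factor of 2 or more for CYP2C9 at a 5 µM dose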
CYP2C9 inhib: inhibitors of human CYP2C9; AID 777; inhibition, % at 5 µM; CYP2C9 Supersomes, luciferin-H conversion, luminescence; hit rate 20% among 96,000;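 active = blocking of liver enzyme CYP2C9 beyond about 50% at 5 µM, limit read from the data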
CYP2C19 act: increases human CYP2C19 enzyme activity; 96,000 tested, under 10 active; activation factor at 5 µM; recombinant CYP2C19, luciferin-H EGE luminescence; stronger effect = higher value; 0 = fully inhibited enzyme, 1 = untreated enzyme;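 active = activation factor of at least 2 at 5 µM in the primary screen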
Of the large screens only hits and unclear results are named; the others gave an inactive call. Most compounds without a hit are left out; they make up all but 31% or so of the library.

Cc1nn(C(=O)N2CCCCC2)c(C)c1CN1C(=O)c2ccccc2C1=O	CYP2C19 inhib 69, CYP2C9 inhib 61
Oc1ccc(C=Nc2ccc3ncccc3c2)c(O)c1	CYP2C19 inhib 56
Cn1c(C(=O)N2CCC(C(=O)N3CCOCC3)CC2)cc2sccc21	none
O=C(Nc1cccc(-c2cn3cccnc3n2)c1)c1ccc(Br)o1	CYP2C9 inhib 58.4
COc1ccc(Cl)cc1NC(=O)c1ccco1	CYP2C9 act 4.2
Cn1c(C(C#N)C2=C(Cl)C(=O)N(c3ccccc3)C2=O)nc2ccccc21 (configuration not stated)	CYP2C19 inhib 78, CYP2C9 inhib 92
CCCCn1nnnc1NCc1cc(OC)c(OC)cc1OC	CYP2C19 inhib 60.7
C=CCNc1ncnc2c1cnn2-c1ccc(Cl)cc1	none
O=S(=O)(c1ccccc1F)N1CCN(Cc2nc3ccccc3[nH]2)CC1	CYP2C19 inhib 55.0
O=C(CCCOc1ccccc1)Nc1ccc2c(c1)OCCO2	CYP2C19 inhib 81, CYP2C9 inhib 55
COCC(C)n1c(C)cc(C(=O)COC(=O)c2nc3nc(C)cc(C)n3n2)c1C (configuration not stated)	none
OC(COCc1ccccc1)CN1CCN(c2ccccc2F)CC1 (configuration not stated)	none
COc1ccc(OC)c(NC(=O)CCC(=O)Nc2nnc(C(F)(F)F)s2)c1	CYP2C9 inhib 74
Cc1cccc(-n2c(Cc3cc(=O)[nH]c(=O)[nH]3)nnc2SCC(=O)N2CCCCC2)c1	none
COc1ccc(/C=N/NC(=O)CCCC(=O)NC2CCCCC2)cc1	none
CN(C)c1ncc(S(=O)(=O)c2ccc(Cl)cc2)c(-c2ccc(Cl)cc2Cl)n1	CYP2C19 inhib 81.1
CC1(C)Cc2c(C#N)c(NCCN3CCOCC3)nc(-c3ccco3)c2CO1	none
C/C(=N\NS(=O)(=O)c1ccc(C)c([N+](=O)[O-])c1)c1cc2ccccc2o1	none
CCc1nnc(NC(=O)c2c(C)nn(-c3ccccc3)c2Cl)s1	none
CCOC(=O)c1cc(-c2ccc(C)cc2)n(CCC(=O)NCCCOC)c1C	CYP2C19 inhib 93, CYP2C9 inhib 100
O=C(Cc1nn[nH]n1)NCc1ccccc1Cl	none
Cc1ccc(CNC(=O)CSc2nc3n[nH]c(C)c3c(=N)n2-c2cccc(C)c2)cc1	PLAP activator 2.5, CYP2C19 inhib 66, CYP2C9 inhib 54
COc1ccc(C(=O)Cc2ccc(OC)c(OC)c2)c(OC)c1	CYP2C19 inhib 99.0
Cc1ccc(OC(C)c2nnc(N)s2)cc1Cl (configuration not stated)	CYP2C19 inhib 67.8
C=CCc1ccc(OCC(O)CN2CCC(Cc3ccccc3)CC2)c(OC)c1 (configuration not stated)	CYP2C19 inhib 55
COc1ccc(/C(O)=C2/C(=O)C(=O)N(CCCN(C)C)C2c2cccnc2)cc1 (configuration not stated)	none
Cc1cc(OCC(=O)Nc2ccncc2)c(C)cc1Br	CYP2C19 inhib 100, CYP2C9 inhib 100
Cc1nc(NC(=O)c2ccccc2)sc1-c1csc(Nc2ccc(Cl)cc2)n1	none
O=C(Cn1cncn1)NCc1cccc2ccccc12	none
CC(Oc1ccc(Cl)cc1Cl)C(=O)NCCCn1ccnc1 (configuration not stated)	CYP2C19 inhib 100, CYP2C9 inhib 99
COc1ccccc1NS(=O)(=O)c1ccc(C)c(C(=O)NCC2CCCO2)c1 (configuration not stated)	none
Cc1cc(C)c(NC(=O)CSc2nc3c(c(=O)n2C)SC(C)C3)c(C)c1 (configuration not stated)	CYP2C9 inhib 82
Cc1ccc(CSc2nc3c(c(N(C)C)n2)CCCC3)cc1	CYP2C19 inhib 93.0, CYP2C9 inhib 56.4
CCc1c(C)nc2ncnn2c1N1CCC(C(=O)Nc2cccc(C(C)=O)c2)CC1	CYP2C19 inhib 54, CYP2C9 inhib 76
CCOC(=O)CS(=O)(=O)c1ccc2ccccc2c1	CYP2C19 inhib 87, CYP2C9 act 2.9
Cc1[nH]nc2c1C(c1ccc(F)cc1)C1=C(CC(C)(C)CC1=O)N2 (configuration not stated)	none
CCCCn1c(-c2nonc2N)nc2ccccc21	none
CC(C(=O)c1ccccc1)n1c(N2CCOCC2)nc2c1c(=O)n(C)c(=O)n2C (configuration not stated)	none
Cn1nc(-c2ccc(N3CCCCC3)c(NC(=O)c3ccco3)c2)c2ccccc2c1=O	CYP2C19 inhib 58.8, CYP2C9 inhib 96.3
Nc1ccc(C(O)(C(F)(F)F)C(F)(F)F)cc1	none
O=C(CSCc1ccc(F)cc1)Nc1nc2c(s1)CCCC2	none
CSc1ccccc1NC(=O)Nc1ccc(Cl)cc1	CYP2C19 inhib 85, CYP2C9 inhib 53
Cc1ccc(Cl)cc1N1CCN(CC(=O)Nc2ccc3[nH]c(=O)[nH]c3c2)CC1	none
CCOc1ccc2nc(NCCCNS(=O)(=O)c3ccccc3)c(C#N)cc2c1	CYP2C9 inhib 54.8
CS(=O)(=O)N1CCC(C(=O)Nc2ccc3c(c2)OCCO3)CC1	none
O=C(c1ccc(Br)o1)N1CCN(c2ccc(F)cc2)CC1	CYP2C19 inhib 95.0
CC1(C)Cc2c(C#N)c(SCc3ccccc3)nc(N3CCOCC3)c2CO1	CYP2C9 inhib 88
COc1cc(-c2nc(S(=O)(=O)c3ccccc3)c(N3CCOCC3)o2)cc(OC)c1OC	CYP2C19 inhib 54.7, CYP2C9 inhib 89.2
CN1CCN(c2oc(-c3ccco3)nc2S(=O)(=O)c2ccccc2)CC1	none
CCNc1nc(C)nc2c1oc1ccccc12	none
Cc1nn(-c2ccc(F)cc2)c2sc(C(=O)N3CCCCCC3)cc12	CYP2C19 inhib 68, CYP2C9 inhib 68
O=C(NC1CCCCNC1=O)c1ccc(Cl)cc1 (configuration not stated)	CYP2C9 inhib 52
CCc1c(C)nc2ncnn2c1N1CCCC(C(=O)NCCc2ccccc2)C1 (configuration not stated)	none
COCCNC(=O)CSc1nc2ccccc2c2nc(C)nn12	none
COc1ccc(-c2cc(CCCC(=O)NCCc3cc(OC)ccc3OC)no2)cc1	CYP2C19 inhib 57, CYP2C9 inhib 66
O=C(NC1CCCCC1)c1ccc(Cn2cc(Br)cn2)o1	CYP2C19 inhib 62
CCOC(=O)c1cccc(NS(=O)(=O)c2ccc(NC(C)=O)cc2)c1	CYP2C19 inhib 100, CYP2C9 inhib 98
CC(C)(C)NC(=O)c1ccc2c(c1)N(CC(=O)N1CCN(c3ccc(F)cc3)CC1)C(=O)C(C)(C)O2	CYP2C19 inhib 79, CYP2C9 inhib 60
COC(=O)c1ccccc1OCC(=O)N1CCN(c2ccc(OC)cc2)CC1	none
C=CCN1C(=O)NC2(O)C(=O)c3ccccc3C12O (configuration not stated)	none
COc1ccc(C)cc1NC(=O)C(CCS(C)(=O)=O)NC(C)=O (configuration not stated)	none
CC(C)NC(=O)c1onc(CSc2cccc3ccccc23)c1C(=O)O	CYP2C9 inhib 95.2
O=c1cc2c(nn1Cc1ccc(Cl)cc1)-c1ccccc1CC2	PLAP activator 2, CYP2C19 inhib 97.4, CYP2C9 inhib 97.4
O=C(NCCn1ccc2ccccc21)c1ccc(S(=O)(=O)N2CCCCC2)cc1	CYP2C9 inhib 56

Bioassay records as filed in PubChem BioAssay.
